697 NFkB inh: lowers PMA/ionomycin-induced NF-kB signal in 697 B cells; 697 B-cell NF-kB luciferase reporter, 16 h; 330,000 compounds, 0.33% hits; inhibition, % at 4 µM; AID 435022; in the data active = inhibition above about 35%
Jurkat NFkB inh: lowers PMA/ionomycin-induced NF-kB signal in Jurkat cells | PMA/ionomycin-induced NF-kB luciferase reporter, luminescence | AID 435003 | 330,000 compounds, 0.53% hits | inhibition, % at 4 µM; in the data active = inhibition above about 50%
Gli-Sufu block: Gli-Sufu pathway antagonism. Sufu-KO-LIGHT fibroblasts, Gli luciferase reporter luminescence. inhibition, % at 5 µM. 340,000 compounds, 0.74% hits;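 active = inhibition above about 55%, limit read from the data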;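 note: 0% = DMSO-treated cells and 100% = wells with medium but no cells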
CSC inhib: cancer stem cell inhibition; cancer stem cell-like cells viability, luminescence; inhibition, % at 7.5 µM; 300,000 compounds, 1.1% hits; AID 2717; in the data active = inhibition above about 75%; tested in HMLE shEcad cells
Mdm2 MdmX PPI: disrupts the human Mdm2-MdmX interaction | AID 485346 | 330,000 compounds, 3% hits | inhibition, % at 8 µM | O15151+Q00987 | SaOS-2 split-luciferase Mdm2/MdmX complementation, luminescence;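 active = inhibition of at least 50% at 8 µM in the primary screen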
Beta cell apopt: beta cell apoptosis inhibition | 300,000 compounds, 0.8% hits | protection from apoptosis, % (concentration not given with the values) | INS-1E cytokine-induced death, ATP luminescence, 48 h; percent of positive-control rescue, neutral wells zero;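 active = Every replicate reaches about 75%, or at least half do and their mean reaches it too, limit read from the data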;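 note: 0% = cytokine-treated negative control wells and 100% = positive control rescue; higher means more ATP so stronger rescue from cytokine killing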
Numbers without * were called inactive; · = no result shown. Compounds with a hit are over-represented: about 4.5% of the library has one in this group of screens.

SMILES	697 NFkB inh	Jurkat NFkB inh	Gli-Sufu block	CSC inhib	Mdm2 MdmX PPI	Beta cell apopt
O=C(CSc1nnc(Cc2ccccc2)o1)Nc1ccc(N2CCOCC2)cc1	8.4	-2.3	2.1	-11.8	-1.6	2.8
Cc1ccnc(NC(=O)Cn2c(=O)oc3ccccc32)c1	18.3	0.7	0.4	-3.4	-12.1	-11.8
COCCN(CC(=O)Nc1cccc(C)c1C)C(=O)c1oc2c(Cl)cccc2c1C	-11.1	-21.3	8.3	-4.2	14.2	-6.0
CCN(CC)CCNCC(O)(c1ccc(Cl)cc1)c1ccc(Cl)cc1	-42.3	-7.5	18.7	3.2	32.5	18.6
CCOc1ccc(Cl)cc1S(=O)(=O)N1CCC(C(=O)NC2CC2)CC1	26.1	2.6	1.3	-11.1	17.8	-1.0
NNc1ncnc2scc(-c3ccc(Cl)cc3)c12	-4.7	-3.9	1.4	-6.5	-2.4	94.2*
C[C@H](CO)N1C[C@H](C)[C@@H](CN(C)Cc2ccc(C(=O)Nc3ccccc3N)cc2)Oc2c(NC(=O)C3CCCCC3)cccc2C1=O	-5.3	-9.8	32.5	·	33.5	6.5
COc1cc2sc3ccc(-c4ccc5[nH]ccc5c4)cc3c(=O)c2cc1OC	-62.9	-87.1	-50.7	31.2	-21.6	·
O=C(Nc1ccccc1)C1=C[C@@H](c2ccc(C(F)(F)F)cc2)C[C@@H](OCc2ccc(CO)cc2)O1	-8.2	-4.8	24.6	79.2*	16.7	11.7
FC(F)(F)c1ccc(C2[C@H]3CN(Cc4cccnc4)[C@H](c4ccccc4)C34CC2(c2cccnc2)C4)cc1 (some centres undefined)	14.5	8.9	-4.8	101.7*	44.5	15.1
CC(C)(C)c1cnnn1-c1ccc(/C=N/Nc2ccc([N+](=O)[O-])cc2)cc1	-10.2	-17.7	15.0	54.5	45.8	97.3*
O=C(Cn1c2ccccc2c(=O)c2ccccc21)N/N=C/c1ccc(N2CCCC2)c([N+](=O)[O-])c1	·	·	4.8	112.6*	·	30.5
Cc1ccc(NC(=O)c2cc(-c3ccccc3)nn2-c2ccccc2)cc1	-10.3	-4.5	-5.3	87.9*	-1.6	2.3
O=c1cc(CNc2cc(C(F)(F)F)cc(C(F)(F)F)c2)nc2sccn12	-67.7	11.8	9.4	80.7*	18.3	6.6
CCn1cc(C(=O)O)c(=O)c2cc(F)c(N/N=C/c3ccccc3[N+](=O)[O-])cc21	-45.7	-5.4	-0.6	21.7	24.0	97.2*
CCCSc1nsc(NC(=O)C(c2ccccc2)c2ccccc2)n1	8.2	-10.4	-21.8	121.6*	39.9	4.8
Cc1ccc(OCCn2c(=S)[nH]c3ccccc32)c(C(C)C)c1	-31.2	11.4	9.9	100.5*	7.5	9.0
CCN(c1ccccc1)S(=O)(=O)c1ccc(Cl)c(NC(=O)CSc2ncn[nH]2)c1	16.8	6.7	-0.1	-6.7	36.4	-5.9
O=C(CN1C(=O)NC2(CCCC2)C1=O)NNC(=O)c1ccc(F)cc1	17.1	3.8	-5.3	·	9.4	-16.7
CCN(CC(=O)Nc1ccc(NC(C)=O)cc1)C(=O)CCCOc1ccc(C(C)(C)C)cc1	-8.8	18.7	0.9	29.4	15.5	92.8*
Cc1nc2cc(NCc3ccc(Cl)cc3)ccc2n1C	-202.0	-133.4	-29.5	-18.1	-137.9	·
CCN(CC)CCNc1oc(-c2ccccc2)nc1S(=O)(=O)c1ccccc1	-9.8	-13.4	-1.2	-3.1	1.4	-2.1
Cn1c(=O)c2c(ncn2CC(=O)N/N=C/C=C/c2ccccc2[N+](=O)[O-])n(C)c1=O	1.2	-1.9	0.9	-0.9	27.3	-6.1
N=C(N)SCc1nc2ccccc2c(=O)n1-c1ccccc1Cl	-22.0	-13.4	-15.2	93.0*	5.8	18.4
O=C(Nc1ccc(F)cc1F)c1ccc2c(c1)OCCO2	-72.8	-87.9	-30.4	·	-86.1	4.1
SMILES	697 NFkB inh	Jurkat NFkB inh	Gli-Sufu block	CSC inhib	Mdm2 MdmX PPI	Beta cell apopt
CC(OC(=O)/C=C/c1cccs1)C(=O)Nc1ccc(C(N)=O)cc1 (centres undefined)	9.4	11.7	-13.7	0.2	1.2	-9.9
O=C(O)c1cccc2c1C(=O)c1ccc(-c3ccc(Cl)c(C(F)(F)F)c3)cc1S2(=O)=O	-17.2	1.1	-19.8	5.8	-6.7	-1.5
COc1cccc(/C=N/NC(=O)c2c(-c3ccccc3)noc2C)c1O	-14.1	14.0	25.0	48.4	33.6	87.0*
CN(C)CCNC(=O)/C(=C/c1ccc(-c2ccc(Cl)cc2)o1)NC(=O)c1ccccc1	·	·	13.9	21.4	·	0.0
N#CC1=C(N)NC(SCc2ccccc2)=C(C#N)C12CCCC2	-14.6	5.5	-1.1	78.2*	40.0	-6.4
O=c1[nH]c2c(c(=O)[nH]1)OCN(Cc1ccccc1)C2	·	·	-8.6	·	·	·
CCOc1ccc(CCNC(=O)C2CC(=O)N(c3ccc4c(c3)OCCO4)C2)cc1OCC (centres undefined)	21.6	6.8	-0.3	-5.8	20.5	1.1
O=C(COC(=O)C1CCC1)NCc1ccc(Cl)cc1Cl	5.3	16.3	-6.0	1.6	16.9	-5.0
O=C(Nc1cc(Cl)ccc1Cl)c1ccc(-c2ccccc2)cc1	-16.8	-33.1	-25.1	7.3	2.5	0.9
O=C(CNC(=O)c1ccc2ccccc2c1)NCc1ccccc1F	15.1	16.7	16.6	-2.9	10.6	-0.5
O=C(CSc1nncs1)Nc1nccs1	5.3	14.3	-4.7	-6.9	18.9	-6.6
O=C(NCC(c1ccco1)N1CCCC1)c1cccc(S(=O)(=O)Nc2ccc(F)cc2)c1 (centres undefined)	-15.4	-11.7	3.0	2.4	13.5	3.6
Cc1c(C(=O)OCC(=O)N(C)Cc2ccc(Cl)cc2)oc2ccccc12	10.1	-0.3	-25.8	·	-7.8	-2.5
O=C(/C=C/c1ccc(O)cc1)c1ccc(NC2=C(N3CCCCC3)C(=O)c3ccccc3C2=O)cc1	26.5	11.4	19.7	89.8*	48.2	10.3
Cc1cc(C(=O)CSc2nnc(-c3ccccc3)o2)c(C)n1CC1COc2ccccc2O1 (centres undefined)	8.8	-7.9	-73.1	-19.8	26.9	7.6
CN1CCN(C(c2ccc(F)cc2)c2ccc3cccnc3c2O)CC1 (centres undefined)	·	·	4.7	·	·	·
O=C(Nc1cccnc1)c1ccc(COc2ccccc2Br)cc1	-16.6	-0.1	37.7	90.0*	6.8	2.2
CCOC(=O)C1=C(C)N2C(=C(C#N)[C@@H]1c1ccc(C(=O)OC)cc1)SC[C@@]2(O)C(C)(C)C	-72.0	-15.3	13.8	82.0*	21.7	24.6
COc1ccc(CNC(=O)CN2CCN(S(=O)(=O)c3ccccc3)CC2)cc1	5.3	-6.3	-12.2	-13.9	24.5	-1.8
COc1ccc(-c2cn[nH]c2-c2ccc(OCC(=O)NN)cc2O)cc1OC	21.4	-28.3	-2.7	-4.3	14.3	0.8
CN(C)C(=O)C12CCC(C)(C(=O)C1Br)C2(C)C (centres undefined)	-0.2	-16.0	4.5	-1.6	-20.5	-5.3
CCCCCCCOC(=O)C[N+](C)(C)CCOC1CC2CCC1(C)C2(C)C (centres undefined)	·	·	81.6*	·	·	·
C/C(=N\NC(=O)CNC(=O)c1cccc(F)c1)c1ccc2ccccc2c1	4.9	0.3	1.5	·	18.2	0.5
Cc1cc([N+](=O)[O-])nn1Cc1ccc(C(=O)N/N=C/c2ccc(O)cc2O)cc1	-59.7	4.5	-0.4	117.2*	49.6	97.7*
